# In the library only some 4.8% were active in any assay of this set; here they are far more common.
# HIF act: HIF pathway transcriptional activation; AID 1910; U2OS HRE-luciferase reporter, luminescence; normalized: DMSO 0%, desferrioxamine 100%; actives 0.32% (n = 300,000); activation, % at 7.5 µM (by protocol);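 active = mean activation of at least 10% of the iron chelator positive control signal, with at least half of replicates also reaching 10%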
# ALR inh: blocks human ALR sulfhydryl oxidase activity | purified ALR, DTT oxidation, H2O2 HRP-luminol luminescence | AID 485317 | inhibition, % (no concentration beside the values) | actives 3.8% (n = 290,000) | P55789;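 active = mean replicate inhibition above about 79%, with every replicate also reaching it, limit read from the data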
# Target sequence (P55789 whole entry, looked up): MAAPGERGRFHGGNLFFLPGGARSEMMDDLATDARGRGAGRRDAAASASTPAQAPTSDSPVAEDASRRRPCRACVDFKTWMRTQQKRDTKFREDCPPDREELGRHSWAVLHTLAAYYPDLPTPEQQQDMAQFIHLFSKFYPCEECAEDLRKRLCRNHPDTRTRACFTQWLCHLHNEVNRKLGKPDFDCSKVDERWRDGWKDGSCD
# Mot1-301 SUMO: inhibitors of SUMOylation pathway: yeast Mot1-301 growth rescue | actives 1% (n = 320,000) | S. cerevisiae Mot1-301 growth rescue, ATP luminescence, 38.5C; percent above DMSO median, 100 means doubled | growth rescue, % at 18.8 µM;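 active = every valid replicate shows activation above 250% relative to neutral control wells; inactive = the rest, any valid replicate at or below 250%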;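 note: OY570 slx delta 5 strain wells were the positive control but not used for scaling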
# AI-2 QS modul: modulators of Vibrio harveyi AI-2 quorum sensing system | Vibrio harveyi JMH597 AI-2 luminescence/OD600 ratio, 9 h; stronger effect = lower value; strain lacks LuxN and CqsS sensors; 0 = neutral-control median | activity change, % at 7.5 µM | actives 0.4% (n = 300,000); in the data active = activity change below about -75%, passing the limit was not always enough;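 note: luminescence divided by OD600 gain over 9 h not by final OD600 alone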
# * = called active by the depositor; u = inconclusive; x = not tested or not shown.
SMILES,HIF act,ALR inh,Mot1-301 SUMO,AI-2 QS modul
CN1CCN(c2ccccc2NC(=O)COc2ccc(Cl)cc2)CC1,-0.8,-5.6,-5.7,15.2
CCN(CC)CCn1c2c(c(SCC(=O)Nc3cccc4ccccc34)nc1=O)CCCC2,-0.5,95.8*,11.8,28.0
COc1ccc(NC(=O)CSc2sc3c(O)cc(=O)[nH]c3c2C#N)c(OC)c1,-0.5,32.8,167.7,-16.0
CC(=O)Nc1ccc(SC[C@H](Cc2ccccc2)N2CC[C@@H](O)CCC2=O)cc1,x,98.9*,1.5,x
O=C(Cn1nnc(-c2ccccc2)n1)NCC(=O)Nc1ccc(F)c(F)c1F,x,x,-0.9,x
Cc1cc(C(=O)COc2ccc3ccc(=O)oc3c2)c(C)n1Cc1cccs1,-3.4,87.5*,-7.3,29.4
CCCCC(=O)Nc1cccc(-c2cn3ccsc3n2)c1,0.8,-7.9,-10.2,22.3
CCOC(=O)c1c(NC(=O)CSc2nnc(C)c(=O)[nH]2)sc2c1CCCC2,-0.7,20.4,9.7,8.5
Cc1ccc(C)c(-c2nc3cc(N)ccc3o2)c1,-1.1,98.9*,-2.4,24.1
COc1ccc(NC(=O)Nc2ccc(Br)cn2)cc1,40.4*,-17.1,14.0,17.0
O=C(O)c1cc(NS(=O)(=O)c2ccc(F)cc2)cc(NS(=O)(=O)c2ccc(F)cc2)c1,x,40.8,4.5,x
C/C=C/c1ccc(O)c(OC)c1,x,x,-8.9,x
Fc1ccc(NC(=S)N2CCCN(c3ccc(C(F)(F)F)cn3)CC2)c(F)c1,-0.2,-6.0,5.9,9.5
CC(C)c1ccc(NC2CCCN(C(=O)CN3CCCC3=O)C2)cc1 (configuration not stated),-0.4,82.3*,24.4,18.9
Cc1ccc(-c2ccc(CCC(=O)O)n2NC(=O)c2ccco2)cc1,0.3,91.9*,0.7,28.2
NC(=O)C1CCN(C(=O)C2CC(=O)N(Cc3ccccc3)C2)CC1 (configuration not stated),x,-1.5,11.0,x
Nc1nc2ccc(NC(=O)c3ccco3)cc2s1,2.6,x,-15.7,2.9
C=CCN1C(=O)/C(=c2\sc3nc(=O)c(Cc4ccccc4Cl)nn3c2=O)c2ccccc21,-1.2,95.6*,-57.4,26.9
Cc1ccc(CNc2ncc(-c3ccccc3)n2C)o1,2.9,98.2*,-4.1,18.2
COC(=O)C(Cc1cccc(C)n1)(c1ccccc1)c1ccccc1,-0.1,6.9,-10.9,0.3
COc1ccc(C(=O)Oc2ccc(/C=N/O)cc2)cc1,0.6,90.5*,-0.4,3.9
CN(C)c1ccc(CN2CCCCCC2)cc1,0.0,23.4,2.5,10.4
COc1cc(/C=N/N=C2\CC3CCC2(C)C3(C)C)ccc1O (configuration not stated),-3.6,98.7*,145.0,9.5
O=C(c1ccccc1)c1ccc2cc(O)ccc2c1,2.7,99.5*,118.6,-6.0
Cc1ccc(NC(=O)CS(=O)Cc2nc(-c3ccc(C)cc3)oc2C)cc1 (configuration not stated),0.1,98.8*,11.2,19.5
SMILES,HIF act,ALR inh,Mot1-301 SUMO,AI-2 QS modul
CCN(CC)c1ccc(CN(C(=O)c2ccco2)C2CCS(=O)(=O)C2)cc1 (configuration not stated),0.2,98.9*,2.4,x
Cc1cccc(-n2ccnc2CN2CCC(CO)(Cc3ccccc3)CC2)c1,-0.8,6.8,643.1*,27.0
COc1ccc(NC(=O)CCSCCC(=O)Nc2ccc(OC)cc2OC)c(OC)c1,-0.2,97.4*,6.4,25.3
CC(C)CC1NC(=O)N(CC(=O)Nc2cc(F)ccc2F)C1=O (configuration not stated),x,15.0,13.5,x
O=C(CCc1ccc(S(=O)(=O)N2CCOCC2)cc1)OCC(=O)c1ccccc1F,x,x,-10.1,x
CCN(CC)c1ccc2c(O)cc(=O)oc2c1,0.0,44.5,-13.7,7.3
COc1ccc(-c2ccc(NC(=O)c3ccc(Br)o3)cc2)nn1,3.1,1.2,-13.8,32.9
CCCn1c2ccc(/C(C)=N\O)cc2c2cc(/C(C)=N/O)ccc21,0.5,98.2*,6.5,9.8
Cc1ccc(-c2[nH]ncc2C(=O)c2ccccc2C)c(O)c1,0.0,70.4,-2.3,9.1
COC(=O)Cn1c(=NC(=O)c2ccc(Cl)s2)sc2cc(C)ccc21,1.9,-3.1,-3.6,17.9
Cc1c(O)ccc2c(CN(C)Cc3ccccc3)cc(=O)oc12,0.7,85.8*,-13.8,10.2
Nc1nc(N2CCN(c3ccccc3)CC2)n[nH]1,0.0,99.7*,-6.2,22.6
CC1(C)CC(=O)C(C(C2=C(O)CC(C)(C)CC2=O)c2ccc(O)c([N+](=O)[O-])c2)=C(O)C1,0.1,97.4*,-7.9,15.7
COCCC(=O)N1CCCC(C(=O)c2ccc(C(F)(F)F)cc2)C1 (configuration not stated),0.5,-0.3,14.4,30.4
CNC(=O)Cn1nc(C)c2ccccc2c1=O,-0.3,-1.4,-9.5,3.5
CN(C)c1ccc(N2CC(C)(C)C2=O)cc1,0.1,99.1*,0.5,15.3
Nc1nc(N2CCN(c3ccc(Cl)cc3)CC2)n[nH]1,-0.3,98.1*,-12.6,10.1
CC(=O)Nc1nc(C)c(C(C)=O)s1,0.1,-3.0,340.8*,9.4
CCn1c(-c2ccco2)nc2ccccc21,1.7,6.2,-3.5,5.2
O=C(Cc1ccccc1F)Nc1ccc(S(=O)(=O)N2CCCC2)cc1,x,5.4,-5.2,x
O=C1NC(Cc2ccccc2)c2nc3ccccc3c(=O)n2-c2cc(Cl)ccc21 (configuration not stated),x,1.4,13.5,x
Cc1ccc(-c2ccc(CCC(=O)O)n2-c2ccc(O)cc2)cc1,-0.4,87.2*,-12.3,23.0
O=C(N/N=C/c1ccccc1Cl)c1ccncc1,-0.5,-5.7,-12.1,20.3
Cn1nc(C(=O)NCCCN2CCCCC2)c2c1-c1ccccc1S(=O)(=O)C2,18.8*,-3.3,-12.4,6.3
N#Cc1ccc(-c2ccc(OCC(=O)NCCCN3CCCC3=O)cc2)cc1,2.1,98.7*,40.8,-0.2
SMILES,HIF act,ALR inh,Mot1-301 SUMO,AI-2 QS modul
CCOC(=O)c1ccc(S(=O)(=O)Nc2cc(S(=O)(=O)Nc3ccc(OC)cc3)ccc2O)cc1,x,u,1.3,x
CC1CN(C(=O)CCC(=O)NCc2ccccc2)c2ccccc2O1 (configuration not stated),-0.1,3.9,1.4,28.2
COc1cc(NS(=O)(=O)c2ccc3c(c2)NC(=O)CO3)cc(OC)c1,-0.3,17.6,-1.4,-8.9
NS(=O)(=O)c1ccc(NC(=S)NC2CC2)cc1,0.7,x,691.4*,14.9
COc1cc(/C=N/NC(=O)c2cccc(C(=O)N/N=C/c3ccc(O)c(OC)c3)n2)ccc1O,1.1,1.7,5.1,9.8
CCc1ccc(-c2cc(C)no2)cc1S(=O)(=O)NCCc1ccc(OC)c(OC)c1,0.8,-2.2,10.1,-11.9

# High-throughput results deposited in PubChem BioAssay by Broad Institute.
